Test results taken from PubChem BioAssay (NCATS).
Values joined by “and” are separate entries in the source; they are usually repeats but may differ in a detail not shown here. Equal entries are not always repeated. Records with an inconclusive call do not appear. Unmarked numbers belong to inactive results. Active and inactive are the calls of the source. Calls follow the shape of the dose curve; as a rule, active = well fitted activation curve with a large enough effect; inconclusive = small, poorly fitted or top-dose-only effect; inactive = no such curve, though single readings can be large or run the other way.

These molecules were tested against Cellular tumor antigen p53 (Homo sapiens) (UniProt P04637) (assay: Primary qHTS for small molecule compounds that upregulate eGFP-tagged delta133p53alpha (in N-terminal) cells. (AID 2060322; also: nearly all actives have a fitted effect of over 75% in size;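 as to activation: cells pre-induced with doxycycline then dosed without doxycycline; series mostly up to about 56 µM; 0% = DMSO vehicle and 100% = reference activator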)). Conditions: NCI-H358 eGFP-delta133p53alpha fluorescence, 24 h; activation: active compounds read high.
Sequence of Cellular tumor antigen p53 (Homo sapiens) (P04637 whole entry, looked up): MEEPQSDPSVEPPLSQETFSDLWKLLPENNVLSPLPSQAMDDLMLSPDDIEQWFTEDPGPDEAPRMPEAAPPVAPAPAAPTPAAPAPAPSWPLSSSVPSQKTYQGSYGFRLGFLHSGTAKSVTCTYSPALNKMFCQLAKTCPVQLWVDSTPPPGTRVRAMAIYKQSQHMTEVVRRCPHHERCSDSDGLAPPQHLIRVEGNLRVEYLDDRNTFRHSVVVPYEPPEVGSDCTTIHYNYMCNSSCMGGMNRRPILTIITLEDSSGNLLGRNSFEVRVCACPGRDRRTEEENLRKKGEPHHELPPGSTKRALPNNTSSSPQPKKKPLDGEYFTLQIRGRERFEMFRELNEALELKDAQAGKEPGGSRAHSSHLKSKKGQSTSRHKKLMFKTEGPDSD
Outline: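 NCI-H358 cells pre-induced 24 h with 10 ng/ml doxycycline for eGFP-delta133p53alpha, plated dox-free and exposed 24 h at 37C to titrated compounds. Fixed, Hoechst-stained; gated GFP peak intensity by laser scanning cytometry, normalized to DMSO (0%) and 57.5 uM 5-azacytidine (100%).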
Potency is read from the fitted curve at half-maximal effect.

Row | SMILES | activation | Potency
1 | CN1CCC(O)(c2ccc(F)cc2)C(C(=O)c2ccc(F)cc2)C1 (centres undefined) | -14.1% | 
2 | O=c1n(Cl)c(=O)n(Cl)c(=O)n1Cl | 6.21% | 
3 | O=[N+]([O-])O[C@H]1CO[C@H]2[C@@H]1OC[C@H]2O[N+](=O)[O-] | 34.5% | 
4 | CC(=O)OC1(c2ccccc2)CCN(CCc2ccccc2)CC1 | -10.7% | 
5 | COP(=S)(OC)Oc1cc(Cl)c(Cl)cc1Cl | -17.5% | 
6 | CCN(Cc1ccc(Cl)nc1)/C(=C/[N+](=O)[O-])NC | -24.3% | 
7 | CC(C)NC(C)C | -1.69% | 
8 | COC1=CC(C)=C[C@@H](C)[C@@H](O)[C@@H](C)CC(C)=CC=C[C@H](OC)[C@H]([C@@H](C)[C@@H](O)[C@H](C)[C@@]2(O)C[C@@H](O)[C@H](C)[C@@H](C(C)C)O2)OC1=O | 6.87% | 
9 | C[C@]12CC[C@H]3[C@@H](CCC4=CC(=O)CC[C@@H]43)[C@@H]1CC[C@@H]2O | -0.837% | 
10 | Cc1ccc(N=CN(C)C=Nc2ccc(C)cc2C)c(C)c1 | 13% | 
11 | CCC(OC(C)=O)C(CC(C)NC)(c1ccccc1)c1ccccc1 (centres undefined) |  | 28.5 µM (active)
12 | O=c1[nH]c2cc(Cl)ccc2n1C1CCNCC1 | 9.6% | 
13 | O=C1NCN(c2ccccc2)C12CCN(CCCOc1ccc(F)cc1)CC2 | 0.837% | 
14 | COc1ccc(CN2CCNCC2)c(OC)c1OC | -13% | 
15 | O=c1c(C2CC(c3ccc(-c4ccc(Br)cc4)cc3)Cc3ccccc32)c(O)sc2ccccc12 (centres undefined) | -13% | 
16 | C[C@@H]1CC[C@H]2[C@@H](C)C(=O)O[C@@H]3O[C@@]4(C)CC[C@H]1[C@]32OO4 | 5.37% | 
17 | CCCN(CCC)CCc1c[nH]c2ccccc12 | 22% | 
18 | CC(C)c1c(CN(C)C(C)Cc2ccccc2)n(C)n(-c2ccccc2)c1=O (centres undefined) | -14.2% | 
19 | CN1C(=O)CN=C(c2ccccc2)c2cc(Cl)ccc21 | -7.34% | 
20 | CC(C)=CC1C(C(=O)OCN2C(=O)C3=C(CCCC3)C2=O)C1(C)C (centres undefined) | 17.6% | 

Row | SMILES | activation | Potency
21 | COc1cc2cc(c1Cl)N(C)C(=O)C[C@H](OC(=O)C(C)C)[C@]1(C)O[C@H]1[C@H](C)[C@@H]1C[C@@](O)(NC(=O)O1)[C@H](OC)C=CC=C(C)C2 | 0.447% | 
22 | N[C@@H](Cc1ccc(Oc2cc(I)c(O)c(I)c2)c(I)c1)C(=O)O | 11.7% | 
23 | C[C@]12CC[C@H]3[C@@H](CC[C@@]45O[C@H]4C(O)=C(C#N)C[C@]35C)[C@H]1CC[C@H]2O |  | 21.7 µM (active)
24 | Clc1cccc(N2CCNCC2)c1 | 17.5% | 
25 | COP(=S)(OC)Oc1ccc(S(N)(=O)=O)cc1 | -28.8% | 
26 | NC(N)=NOCC[C@H](N)C(=O)O | -12% | 
27 | C[N+]1(C)[C@@H]2CC[C@H]1CC(OC(=O)C(CO)c1ccccc1)C2 (some centres undefined) | 25.4% | 
28 | COc1ccc2c(c1)CN(C)CC2c1ccc(Cl)c(Cl)c1 (centres undefined) | 10.8% | 
29 | CCCC(C)(COC(N)=O)COC(=O)NC(C)C (centres undefined) | -6.69% and 15.9% | 
30 | COc1ccc2c3c1O[C@H]1[C@H](O)CC[C@H]4[C@@H](C2)N(C)CC[C@@]341 | 16.4% | 
31 | CCCN(CCC)C(=O)Cc1c(-c2ccc(Cl)cc2)nc2ccc(Cl)cn12 | 29.3% | 
32 | C=CC[C@]1(O)CC[C@H]2[C@@H]3CCC4=CC(=O)CCC4=C3C=C[C@@]21C | -4.18% | 
33 | FC(F)(F)c1cccc(C2=CCN(CCc3ccc4ccccc4c3)CC2)c1 | -5.08% | 
34 | CCCCC(CC)COC(=O)c1ccccc1C(=O)OCC(CC)CCCC (centres undefined) | 0% | 
35 | C=C1CC[C@@]2(O)[C@H]3Cc4ccc(O)c5c4[C@@]2(CCN3CC2CC2)[C@H]1O5 | 6.21% | 
36 | CCC(C)C(C)(COC(N)=O)COC(N)=O (centres undefined) | 8.37% | 
37 | O=C(O)c1ccc2[nH]cc(CCCCN3CC=C(c4ccccc4)CC3)c2c1 | -5.08% | 
38 | CCC(COC(=O)c1cc(OC)c(OC)c(OC)c1)(c1ccccc1)N(C)C (centres undefined) | -7.34% | 
39 | COc1ccc2[nH]cc(CCN(C(C)C)C(C)C)c2c1 | 23.2% | 
